From PubChem BioAssay come the findings set out here.

SMILES strings stand for the structures. The source made the active and inactive calls.

Chain of Homeobox protein Hox-A13 (Mus musculus) (Q62424 whole entry, looked up): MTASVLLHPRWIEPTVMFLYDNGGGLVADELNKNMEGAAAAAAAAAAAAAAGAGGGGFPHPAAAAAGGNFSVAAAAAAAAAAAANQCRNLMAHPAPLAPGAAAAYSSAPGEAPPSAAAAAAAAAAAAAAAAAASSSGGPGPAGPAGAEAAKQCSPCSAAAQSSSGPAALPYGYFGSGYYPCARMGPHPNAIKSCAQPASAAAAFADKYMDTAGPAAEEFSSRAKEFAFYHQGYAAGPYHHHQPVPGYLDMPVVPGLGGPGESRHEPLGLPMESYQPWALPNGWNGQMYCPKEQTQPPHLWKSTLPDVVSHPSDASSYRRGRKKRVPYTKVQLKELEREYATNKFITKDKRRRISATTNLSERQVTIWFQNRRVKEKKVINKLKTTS

This assay concerns the target Homeobox protein Hox-A13 (Mus musculus) (UniProt Q62424). As to the kind of experiment: disruptors of Hoxa13 oligonucleotide interaction – biochemical, fluorescence polarization, labeled oligonucleotide, primary screen (AID 1185). The note with it: Hoxa13:DNA binding, 15 min, higher = more signal, called active from +8 up or from −8 down. On the technique in general: Polarisation of emitted light reports the rotation of a fluorescent probe.
Consider `C[C@H]1CC[C@H]2C(=O)N[C@H](Cc3ccccc3)C(=O)N2[C@@H]1c1ccccc1`, for which the z-score is -0.879 (inactive).

As to `COc1ccc(COC(=O)NN=C2C[C@@H](O)[C@@H](O)[C@@H]3[C@@H]4C(=O)N(C[C@@H]5CCCO5)C(=O)[C@@H]4CC[C@H]23)cc1`, the z-score is 0.459 (inactive).

Regarding `OC[C@H]1O[C@H](C#Cc2ccccc2)C=C[C@@H]1O`, the z-score was -2.53 (inactive).

As for `O=C1C=C[C@@H](O)[C@@H]2[C@@H]3C(=O)N(c4cccc(Oc5ccccc5)c4)C(=O)[C@@H]3CC[C@@H]12`, the z-score is -0.827 (inactive).

For the molecule `O=C1CCCC=C1C(O)COCc1ccccc1` (stereo unspecified), the z-score was -3.62 (inactive).

As for `CCN1C(=O)[C@H]2[C@H]3[C@H](O)[C@H](O)CC(=NO[C@H](C)c4cn([C@H](CO)Cc5ccccc5)nn4)[C@@H]3CC[C@H]2C1=O`, the z-score is -2.36 (inactive).

Regarding `COc1ccc(O[C@H]2C=C[C@@H](c3ccccc3)O[C@@H]2CON=C2c3cc(OC)ccc3O[C@H](c3cccc(OC)c3)[C@H]2O)cc1`, the z-score is 1.67 (inactive).

On to `CCOC(=O)CCN1C(=O)[C@H]2[C@@H]3C(=CC[C@H]2C1=O)C(=O)[C@H]1O[C@H]1[C@H]3O`, for which the z-score is -4.11 (inactive).

Regarding `CC(C)=CCCC(C)=CCON=C1C[C@@H](O)[C@@H](O)[C@@H]2[C@@H]3C(=O)N(Cc4ccc5c(c4)OCO5)C(=O)[C@@H]3CC[C@H]12`, the z-score was -4.72 (inactive).

For the molecule `C=CC[C@@H]1C=C[C@H](ON=C(C)CCN2CCCCc3nc(C)c(C)cc32)[C@@H](CO)O1`, the z-score is -4.55 (inactive).

As for `CON=C(C)CCN1CCCCc2nc(C)c(C)cc21`, the z-score was -2.24 (inactive).

In the case of `COc1ccc(COC(=O)NN=C2C[C@@H](O)[C@@H](O)[C@@H]3[C@@H]4C(=O)N(c5cccc(Oc6ccccc6)c5)C(=O)[C@@H]4CC[C@H]23)cc1`, the z-score was -3.81 (inactive).

In the case of `COCCNC(=O)OCC1CCCC2(CC(OC(=O)NCc3cccc4ccccc34)CC(CCC(=O)N[C@@H](C)C(=O)OC)O2)O1` (stereo partly specified), the z-score is -3.88 (inactive).

On to `CCOC(=O)[C@H](CC(C)C)NC(=O)CCC1CC(OC(=O)NCc2ccc3c(c2)OCO3)CC2(CCCC(COC(=O)NCCc3ccc(Cl)cc3)O2)O1` (stereo partly specified), for which the z-score was -6.16 (inactive).

`CC(C)CON=C1C[C@@H](O)[C@@H](O)[C@@H]2[C@@H]3C(=O)N(Cc4ccc5c(c4)OCO5)C(=O)[C@@H]3CC[C@@H]12`: the z-score is -0.441 (inactive).

For `CC(C)=CCCC(C)=CCON=C1C[C@@H](O)[C@@H](O)[C@@H]2[C@@H]3C(=O)N(Cc4ccc5c(c4)OCO5)C(=O)[C@@H]3CC[C@@H]12`, the z-score is -0.814 (inactive).

Consider `Cc1cc2c(nc1C)CCCCN2CC(O)CN1CCCc2nc(-c3ccc(Br)cc3)ccc21` (stereo unspecified), for which the z-score is -4.77 (inactive).

As to `COc1ccc(OC[C@@H]2CC3[C@@H](c4ccc(Br)cc4)[C@H](C)CC[C@H]3C(=O)O2)cc1` (stereo partly specified), the z-score is 0.109 (inactive).

As to `CCN1C(=O)[C@H]2[C@H]3[C@H](O)[C@H](O)CC(=NO[C@@H]4O[C@H](COC(C)=O)[C@@H](OC(C)=O)[C@H](OC(C)=O)[C@H]4OC(C)=O)[C@@H]3CC[C@H]2C1=O`, the z-score is -1.75 (inactive).

As for `COc1ccc(O[C@H]2C=C[C@@H](c3ccccc3)O[C@@H]2COC(=O)NCc2cccc3ccccc23)cc1`, the z-score was 1.25 (inactive).

`CCN1C(=O)[C@H]2[C@H]3[C@H](O)[C@H](O)CC(=NOC[C@@H](O)COCc4ccco4)[C@H]3CC[C@H]2C1=O`: the z-score was 0.366 (inactive).

In the case of `CCOC(=O)CCN1C(=O)[C@H]2[C@H]3[C@H](O)[C@H](O)CC(=NO[C@@H]4O[C@H](CO)[C@@H](O)[C@H](O)[C@H]4O)[C@H]3CC[C@H]2C1=O`, the z-score was -0.139 (inactive).

Turning to `CO[C@H]1COC(=O)CC=C[C@@H](C)COC(=O)[C@H]2CCCN2C(=O)CC=C[C@H]1C`, the z-score was -0.292 (inactive).

As to `CCCC[C@H]1CN2[C@@H](CC[C@@H](C)[C@@H]2c2ccc(Br)cc2)C(=O)O1`, the z-score is -3.59 (inactive).

Take `CCOC(=O)CCN1C(=O)[C@H]2[C@H]3[C@H](O)[C@H](O)CC(=NOCC=C(C)CCC=C(C)C)[C@@H]3CC[C@H]2C1=O`: the z-score is -1.21 (inactive).

In the case of `CCN1C(=O)[C@H]2[C@H]3[C@H](O)[C@H](O)CC(=NOCC[C@@H]4C=C[C@H](OC(C)=O)[C@@H](COC(C)=O)O4)[C@@H]3CC[C@H]2C1=O`, the z-score was -1.8 (inactive).

In the case of `CCOC(=O)CCN1C(=O)[C@H]2[C@H]3[C@H](O)[C@H](O)CC(=NO[C@@H]4O[C@H](CO)[C@@H](O)[C@H](O)[C@H]4O)[C@@H]3CC[C@H]2C1=O`, the z-score was 0.142 (inactive).

`CCOC(=O)[C@H](CC(C)C)NC(=O)CCC1CC(OC(=O)NCCc2ccc(F)cc2)CC2(CCCC(COC(=O)NCCOC)O2)O1` (stereo partly specified): the z-score is -6.12 (inactive).

Take `C[C@@H](c1ccccc1)N1C(=O)[C@H]2[C@H]3[C@H](O)[C@H](O)CC(=NOC[C@@H](O)COCc4ccco4)[C@H]3CC[C@H]2C1=O`: the z-score was -3.21 (inactive).

As for `CC(C)CN1CCc2nc(-c3ccccc3)c3c(c2C1)CO[C@@H](C)C3`, the z-score is -4.73 (inactive).

As for `O=C1[C@H]2[C@H]3[C@H](O)[C@H](O)CC(=NOC[C@@H](O)COCc4ccco4)[C@@H]3CC[C@H]2C(=O)N1c1cccc(Oc2ccccc2)c1`, the z-score is -5.57 (inactive).

For `CO[C@@H](C1CCCCC1)[C@@H](C)[C@H](OCc1cccc(Br)c1)[C@@H](C)CO`, the z-score is -4.53 (inactive).

`CCN1C(=O)[C@H]2[C@H]3[C@H](O)[C@H](O)CC(=NO[C@@H]4O[C@H](CO)[C@@H](O)[C@H](O)[C@H]4O)[C@H]3CC[C@H]2C1=O`: the z-score is -0.898 (inactive).

As for `CCN1C(C)=C(C(=O)OC)[C@@H](c2ccccc2)N2C(=O)[C@](O)(C(=O)OC)CC(C(C)=O)=C12`, the z-score is 0.334 (inactive).

`C#CCCCON=C1[C@H]2CCn3c(=O)n([C@@H](CC)c4ccccc4)c(=O)n3[C@H]2[C@H](O)[C@@H]2O[C@H]12`: the z-score was -3.68 (inactive).

As for `CCOC(=O)[C@H](Cc1ccccc1)NC(=O)CCC1CC(OC(=O)NCc2ccc3c(c2)OCO3)CC2(CCCC(COC(=O)NCCOC)O2)O1` (stereo partly specified), the z-score was -3.78 (inactive).
